Compound activity as filed in PubChem BioAssay.
SmPrx2 inh = blocks S. mansoni peroxiredoxin 2 enzymatic activity | S. mansoni Prx2 activity coupled to TGR/GSH (TGR is thioredoxin glutathione reductase), NADPH fluorescence loss, qHTS | Potency, µM | 65,000 tested, 0.07% active | AID 448
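Prx2 activity was followed as the loss of NADPH fluorescence (ex 365/em 450 nm), read every 30 sec for 8 min after H2O2 start. The enzyme mix (50 nM Prx2, 25 nM TGR, GSH, NADPH; pH 7.4 phosphate buffer) was incubated with compound for 15 min at room temperature first.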
AmpC det inh = inhibitors of E. coli AmpC beta-lactamase with detergent; P00811; purified AmpC, nitrocefin hydrolysis with detergent; Potency, µM (titrated, usually from 28.7 µM), without a hit: at the highest dose activity change, negative = inhibition; 71,000 tested, 0.09% active; active = well fitted curve in the direction sought with a large enough effect; inconclusive = small, poorly fitted or top-dose-only effect; note: % is set by controls: 0 for no effect and ±100 for the full control effect
Target sequence (P00811 whole entry, looked up): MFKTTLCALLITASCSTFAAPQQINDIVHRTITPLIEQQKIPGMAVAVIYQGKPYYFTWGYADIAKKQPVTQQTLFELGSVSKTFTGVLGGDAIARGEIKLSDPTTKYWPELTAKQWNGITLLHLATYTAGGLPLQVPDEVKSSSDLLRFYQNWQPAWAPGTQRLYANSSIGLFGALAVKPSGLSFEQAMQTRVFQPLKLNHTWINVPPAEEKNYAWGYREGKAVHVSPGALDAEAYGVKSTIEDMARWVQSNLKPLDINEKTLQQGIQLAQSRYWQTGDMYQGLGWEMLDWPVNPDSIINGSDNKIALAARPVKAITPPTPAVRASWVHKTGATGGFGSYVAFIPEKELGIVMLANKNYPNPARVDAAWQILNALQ
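E. coli AmpC (5.3 nM) in 20 mM phosphate pH 7.0 with 0.01% Triton X-100, preincubated 15 min RT with compound; nitrocefin (2 uL of 800 uM stock) hydrolysis followed by 480 nm absorbance every 20 s over 4 min.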
Anthrax LT inh = anthrax lethal toxin internalization inhibition | Cells, anthrax lethal toxin internalization, FRET ratio (460/530) | Potency, µM (top dose mostly 40 µM), for inactives: top-dose activity change, negative = inhibition, usual class: inhibitors | 70,000 tested, 0.67% active; note: % is set by controls: 0 for no effect and ±100 for the full control effect; nearly all actives have a fitted effect of over 50% in size
AmpC nodet inh = AmpC beta-lactamase inhibition, detergent-free assay. Potency, µM (series often up to 28.7 µM), without a hit: at the highest dose activity change, negative = inhibition. P00811. AID 585. AmpC nitrocefin hydrolysis, absorbance 480 nm, no detergent. 71,000 tested, 1.8% active; note: % of control where 0% means no effect
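AmpC, 20 mM phosphate pH 7.0; 15 min cpd preinc, RT; start with nitrocefin (800 uM stock); A480 kinetic read, 20 s intervals, 4 min. No-enzyme wells = negative control.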
Starred values were filed as active, the others as inactive; ? = inconclusive; nt = not tested or not shown; [ ] = remark or other dose. Rows were chosen to be rich in hits. Some 2.4% of all compounds tested hit in one or more screens of this group. Unless noted, calls come from the whole dose curve. Potency is the fitted concentration of half-maximal effect.

SMILES	SmPrx2 inh	AmpC det inh	Anthrax LT inh	AmpC nodet inh
O=C(OCC(=O)c1cccs1)c1ccc(NC(=O)c2ccco2)cc1	>57	9%	-6%	16µM*[single pt active]
Cc1ccc(-c2csc(NC(=O)c3cccc(S(=O)(=O)N4CCN(C)CC4)c3)n2)cc1	>57	11%	-24%	134%
Cc1oc(-c2ccccc2F)nc1CS(=O)CC(=O)NCc1ccc2c(c1)OCO2 (stereo not drawn)	>57	12%	-11%	4µM*[single pt active]
CCCNC(=O)C(Cc1ccccc1)NS(=O)(=O)c1ccc2c(c1)CCC(=O)N2 (stereo not drawn)	>57	13%	-14%	4µM*[single pt active]
CCOc1ccc(Cn2nnc(C(=O)Nc3cc(OC)cc(OC)c3)c2N)cc1	>57	11%	19%	3.2µM*
COc1cccc(-n2c(Cc3cc(=O)[nH]c(=O)[nH]3)nnc2SCC(=O)NC2CCCCC2)c1	>57	16%	1%	?
CCOC(=O)[C@@H]1[C@@H]2c3ccccc3-c3ccccc3[C@H]2C[C@H]1O	>57	-2%[5.75 µM]	?	34%[5.75 µM]
CCCc1cc(C(=O)Nc2ccc(C)cc2)no1	>57	16%	?	4µM*[single pt active]
COc1ccccc1N1CCN(C(=O)c2sc3nc(-c4ccc(F)cc4)cn3c2C)CC1	>57	13%	16µM*	126%
CCOC(=O)C1=C(CS(=O)(=O)c2ccc(F)c(C)c2)NC(=O)NC1c1ccc(O)c(O)c1 (stereo not drawn)	>57	10%	-8%	4µM*[single pt active]
NC(=O)c1cc(-c2ccccc2)nc(N2CCOCC2)n1	nt	24%	-12%	?
Cc1cc(C)cc(N(CC(=O)N2CCN(c3ccccc3)CC2)S(=O)(=O)c2c(C)noc2C)c1	>57	15%	?	108%
COc1cc(NC(=O)c2cc(CC(C)C)on2)c(OC)cc1Cl	>57	10%	?	4µM*[single pt active]
NC(=O)CN1CCN(C(=O)NC2CCCCC2)CC1	>57	16%	-2%	3.2µM*[single pt active]
CC(C)CC(=O)C[C@H](O)C(Cl)(Cl)Cl	>57	-3%[5.75 µM]	-6%[8 µM]	8%[5.75 µM]
Cn1c(=O)c2[nH]cnc2n(C)c1=O.[CH2-][C@H](Cc1cccc2cc(C(=O)O)c(=O)oc12)OC.[Hg].[OH-]	?	-3%[5.75 µM]	?	1%[5.75 µM]
CCCn1c(NCc2cc(C)ccc2O)nc2ccccc21	nt	1%	-18%	3%
O=C(O)CN(CC(=O)O)c1ccccc1	>57	-2%[5.75 µM]	-9%[8 µM]	-5%[5.75 µM]
COc1ccc(-c2cnn(-c3ccccc3)c2N)cc1OC	nt	0%	-5%	-5%
O=C(NCCCN1CCCCC1)C1(S(=O)(=O)c2ccc(Cl)cc2)CC1	>57	14%	-5%	4µM*[single pt active]
CC(=O)Nc1ccc2c(c1)/C(=C/c1ccc([N+](C)(C)C)cc1)c1ccccc1-2	?	-4%[5.75 µM]	?	21%[5.75 µM]
Brc1ccc(-c2nnc3sc(CNC4CCCC4)cn23)cc1	>57	10%	-11%	4µM*[single pt active]
COc1cccc(-n2c(Cc3cc(=O)[nH]c(=O)[nH]3)nnc2SCC(=O)N2CCCCCC2)c1	>57	14%	-8%	4µM*[single pt active]
CCOC(=O)CN1C(=O)C(O)=C(C(C)=O)C1c1ccccc1 (stereo not drawn)	>57	-2%	nt	1%
O=C(CSc1nnnn1-c1ccccc1)Nc1nsc(-c2ccccc2)n1	>57	-2%	-24%	-15%
SMILES	SmPrx2 inh	AmpC det inh	Anthrax LT inh	AmpC nodet inh
CCOC(=O)c1c(NC(=O)c2noc3c2CCCC3)sc2c1CCCC2	>57	-2%	-7%	5%
Nc1c(C(=O)Nc2ccc3c(c2)OCCO3)nnn1CCc1ccccc1	>57	8%	?	4µM*[single pt active]
CCOC(=O)CN1C(=O)c2ccccc2C1=O	>57	-1%	-12%	23%
COc1cc(OC)c(C2CC(=O)N3CN(c4ccccc4)CSC3=C2C#N)cc1OC (stereo not drawn)	>57	1%	?	57%
CC(C)(C)C(=O)COC(=O)c1cccc(NC(=O)c2ccco2)c1	>57	-6%	-10%	10%
O=C(Nc1ccccc1)c1ccccc1O	>57	2%	-13%	-10%
Cc1nc2ccc(S(=O)(=O)NC(C(=O)N3CCCC3)C(C)C)cc2s1 (stereo not drawn)	>57	10%	0%	4µM*[single pt active]
O=C(Nc1nc(-c2cc(Cl)sc2Cl)cs1)c1cccs1	>57	9%	?	0.32µM*
Cc1ncsc1C(=O)Nc1nc2c(s1)CCCC2	>57	-1%	11%	-1%
COc1ccc(NC(=O)[C@H](CCS(C)(=O)=O)N2Cc3ccccc3C2=O)c(OC)c1	>57	16%	7%	4µM*[single pt active]
CCOCCCNC(=O)c1cc2c(-c3ccc(Cl)cc3)nn(C)c2s1	>57	8%	-10%	130%
CCOC(=O)N1CCN(c2c(N3CCN(c4ccccn4)CC3)c(=O)c2=O)CC1	>57	13%	-10%	4µM*[single pt active]
N=C1[C@@H](O)[C@]2(I)c3ccccc3N3C(=N)[C@H](O)[C@@H]4c5ccccc5N1[C@@H]4[C@@H]32	>57	-5%[5.75 µM]	-6%[8 µM]	-17%[5.75 µM]
O=C1Nc2ccccc2C2(CCN(CCc3ccc(C(F)(F)F)cc3)CC2)O1	nt	nt	10µM*	nt
C[C@@H](SCc1ccccc1)C(=O)O	>57	-2%[5.75 µM]	-2%[8 µM]	-6%[5.75 µM]
CCc1cccc(OCC(=O)Nc2ccc(S(=O)(=O)Nc3onc(C)c3C)cc2)c1	>57	12%	-8%	4µM*[single pt active]
c1ccc(-c2cccc(N3CC4(CCNCC4)C3)c2)cc1	>57	0%	-13%	70%
O=C(CCc1ccc(S(=O)(=O)N2CCCCC2)cc1)c1nnc(-c2ccccc2)o1	>57	-6%	-22%	20µM*[single pt active]
Cc1nc2ccc(S(=O)(=O)NC(CC(C)C)C(=O)O)cc2s1 (stereo not drawn)	>57	9%	-5%	1%
C/C=C1\C[C@H](C)[C@](O)(CO)C(=O)OCC2=CCN3CC[C@@H](OC1=O)[C@@H]23	>57	-4%	?	4%
O=c1c(-c2nc3ccccc3o2)c2oc3ccccc3n2c2ccccc12	>57	-5%	13µM*	48%
CCOc1ccc(-n2c(CC)nc3ccccc3c2=O)cc1	>57	12%	-17%	3.2µM*[single pt active]
COC(=O)c1ccc2c(c1)NC(=O)C1CCCN21 (stereo not drawn)	>57	27%	?	4µM*[single pt active]
COC(=O)C(C)Sc1nnc(Cc2cc(=O)[nH]c(=O)[nH]2)n1-c1ccc(OC)cc1 (stereo not drawn)	>57	13%	-12%	4µM*[single pt active]
COC(=O)C1=C(C)NC2=C(C(=O)CC(C)(C)C2)C1c1cccc(C)n1 (stereo not drawn)	>57	11%	28%	0%
CC1CCCCC1NC(=O)CC1Oc2ccccc2NC1=O (stereo not drawn)	>57	15%	-8%	4µM*[single pt active]
CCOc1ccc(N(CC(=O)N2CCCC2)S(=O)(=O)c2c(C)noc2C)cc1	>57	9%	-12%	4µM*[single pt active]
COc1cccc(OC)c1OCCNC[C@@H]1CSc2ccccc2O1	>57	-2%	?	36%
C=CCN1CC[C@@]23CCCC[C@@H]2[C@@H]1Cc1ccc(O)cc13	>57	-3%	?	-16%
O=C1c2ccccc2C(Nc2ccc(F)c(Cl)c2)N1c1ccccn1 (stereo not drawn)	>57	13%	-17%	4µM*[single pt active]
